The record followed here is PubChem BioAssay (NCI).

Assay [1] is described as follows: NCI Yeast Anticancer Drug Screen. Data for the rad50 strain (AID 155).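 Further: 0% = growth of vehicle-only cultures of the same strain.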 The note with it: S. cerevisiae rad50 strain growth inhibition; at 50.0 µM; active compounds read high. In outline:
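Growth of the mutant yeast was measured after compound exposure and referenced to vehicle-treated cultures.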

A short description of assay [2]: NCI Yeast Anticancer Drug Screen. Data for the mec2-1 strain (AID 157). The note with it: S. cerevisiae mec2-1 strain, at 50.0 µM, active compounds read high. Put shortly: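 Growth inhibition is read against vehicle-treated controls after compound exposure of the mec2-1 yeast strain, which is defective in DNA damage repair or cell cycle control.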
Assay [3] can be described thus: NCI Yeast Anticancer Drug Screen. Data for the sgs1 mgt1 strain (AID 161).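 Further: 0% = growth of cultures given vehicle only.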 The conditions noted are these: S. cerevisiae sgs1 mgt1 strain, at 50.0 µM, active compounds read high. In outline: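 Compounds are added to genetically altered yeast, and growth is compared with cultures given vehicle alone to give percent inhibition.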
Assay [4] in a line: NCI Yeast Anticancer Drug Screen. Data for the cln2 rad14 strain (AID 165).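 Further: 0% = growth equal to vehicle treated cultures.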 The note with it: S. cerevisiae cln2 rad14 strain, at 50.0 µM, active compounds read high. Put shortly:
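Growth inhibition, relative to vehicle-treated controls, is the read-out. The test organism is a yeast strain with defined genetic alterations, cln2 rad14.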

Assay [5] is described as follows: NCI Yeast Anticancer Drug Screen. Data for the bub3 strain (AID 167). The conditions noted are these: S. cerevisiae bub3 mutant strain, at 50.0 µM, active compounds read high. Put shortly: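 Whole-cell yeast assay. The mutant strain was incubated with compounds, and growth inhibition was determined by comparison with vehicle-treated cells.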
Assay [6] can be described thus: NCI Yeast Anticancer Drug Screen. Data for the mlh1 rad18 strain (AID 175). The conditions noted are these: S. cerevisiae mlh1 rad18 strain growth inhibition; at 50.0 µM; active compounds read high. Put shortly:
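Cells of a genetically altered yeast strain, deficient in DNA damage repair, were treated with compound. Their growth was then compared with that of vehicle-treated cultures to give inhibition.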

The panel holds about 79,000 compounds, 15% with a hit somewhere; the sample as a whole holds those more often. Unmarked numbers belong to inactive results. Activity calls are given as the source filed them. No stated cut-off is given here; in the data, active means growth inhibition above about 70%; inactive means the rest.

With `O=C1CS(=O)(=O)c2ccccc21`, the growth inhibition was -11.4% in assay [1]; 1.5% in assay [2]; 1.5% in assay [3]; -13.3% in assay [4]; -8.8% in assay [5]; 22.2% in assay [6].
Turning to `CCC1(O)CC2C3C(C(=O)OC)=C4Nc5ccccc5C45CCN(C31)C25` (stereo not given), the growth inhibition in assay [1] was 6.2%; in assay [2], -6.3%; in assay [3], 3.35%; in assay [4] it was 11.8%; in assay [5] it was 1.9%; in assay [6], -2.1%.
For the compound `O=C1Nc2c(cccc2-c2ccccc2)C(=O)C1(O)c1ccccc1` (stereo not given), the growth inhibition is -0.35% in assay [1]; -1.2% in assay [2]; -0.6% in assay [3]; -9.8% in assay [4]; -2.6% in assay [5]; -3.95% in assay [6].
`CCOC(=O)Cn1c(=O)n(C)c(=O)c2[nH]cnc21`: the growth inhibition was 28.7% in assay [1]; -27.1% in assay [2]; 17.4% in assay [3]; 15.1% in assay [4]; 22.5% in assay [5]; 28.5% in assay [6].
Take `CCC(Cc1ccco1)C(=O)NC(N)=O` (stereo not given): the growth inhibition in assay [1] was -10.2%; in assay [2], 4.4%; in assay [3], -9.8%; in assay [4] it was -9.1%; in assay [5], 0.65%; in assay [6], 11.3%.
For the compound `CCCC(=O)N(C)c1ccccc1`, the growth inhibition in assay [1] is 7.5%; in assay [2] it was -11.1%; in assay [3] it was -1.85%; in assay [4] it was -29.4%; in assay [5], 6.35%; in assay [6], -8.35%.
For `O=C(/C=C/C=C/c1ccc2c(c1)OCO2)N1CCCCC1`, the growth inhibition in assay [1] is -1.5%; in assay [2], -26.4%; in assay [3] it was 12.1%; in assay [4], -22.6%; in assay [5], 5.45%; in assay [6], -22.7%.
For `CC1=CC(=O)c2ccc3c4ccccc4n(C)c3c2C1=O`, the growth inhibition in assay [1] is -16.7%; in assay [2] it was -35.1%; in assay [3], -13.9%; in assay [4], 0.2%; in assay [5] it was -2.9%; in assay [6], -19.9%.
With `O=C(O)c1ccc2c3ccc(C(=O)O)c4c(C(=O)O)ccc(c5ccc(C(=O)O)c1c25)c43`, the growth inhibition was -21.1% in assay [1]; -33.5% in assay [2]; -17.5% in assay [3]; -0.25% in assay [4]; -19.6% in assay [5]; -19.1% in assay [6].
For the compound `Cc1cc(C)n(-c2ccc(Cl)nn2)n1`, the growth inhibition is 9.25% in assay [1]; 8.35% in assay [2]; 4.35% in assay [3]; -27.6% in assay [4]; 9% in assay [5]; -1.7% in assay [6].
In the case of `NC(=O)Nc1ccc2ccccc2c1`, the growth inhibition was 8.8% in assay [1]; -9.75% in assay [2]; 1.65% in assay [3]; -3.95% in assay [4]; -19.8% in assay [5]; -5.25% in assay [6].
In the case of `CCCCCC(=O)/C=C/CC(CCCCCCC#N)C(CC(OC)OC)[N+](=O)[O-]` (stereo not given), the growth inhibition was -42.2% in assay [1]; -24.2% in assay [2]; 0.9% in assay [3]; 14.3% in assay [4]; -1.75% in assay [5]; -37.4% in assay [6].
Turning to `CCCSc1cc(Cl)c(C)cc1S(=O)(=O)n1cc[nH]c1=O`, the growth inhibition is 11.9% in assay [1]; 7.3% in assay [2]; 9.15% in assay [3]; 5.75% in assay [4]; 13.3% in assay [5]; 35.7% in assay [6].
Take `O=[N+]([O-])c1ccc2c(c1)Cc1cc([N+](=O)[O-])ccc1-2`: the growth inhibition in assay [1] is -12.3%; in assay [2] it was -64.5%; in assay [3] it was -25.4%; in assay [4], -181%; in assay [5], -54.1%; in assay [6], 51.2%.
Consider `COC(=O)c1nnn(CCc2c[nH]c3ccccc23)c1C(=O)OC`, for which the growth inhibition in assay [1] is -10.8%; in assay [2] it was 4%; in assay [3], -11.3%; in assay [4] it was -11.6%; in assay [5] it was 19.8%; in assay [6], -24.7%.
With `CS(=O)(=O)Nc1cccc(C(=O)O)c1`, the growth inhibition in assay [1] is 28.6%; in assay [2], -0.05%; in assay [3], 14.8%; in assay [4], -2.85%; in assay [5], -28.9%; in assay [6], -23%.
Turning to `CCOCCOCCOC12C(=O)C(Cl)=C(Cl)C(=O)C13C1CC2C(Cl)C13` (stereo not given), the growth inhibition in assay [1] was 99.4% (active); in assay [2], 99.5% (active); in assay [3], 98.9% (active); in assay [4], 98% (active); in assay [5] it was 98.7% (active); in assay [6], 98.2% (active).
As to `COc1ccc(C(CC(=O)c2ccccc2)C(=O)c2ccc3c(c2)OCO3)cc1` (stereo not given), the growth inhibition in assay [1] was -40%; in assay [2], -50.5%; in assay [3], -38.8%; in assay [4] it was -12.7%; in assay [5], -0.3%; in assay [6] it was -31.6%.
Take `Cc1[nH]n(C(N)=S)c(=O)c1N=Nc1c(Cl)cccc1Cl`: the growth inhibition in assay [1] is 55.4%; in assay [2], 14.9%; in assay [3], 63.2%; in assay [4], -37.4%; in assay [5], 11.9%; in assay [6] it was 51%.
As for `c1ccc2cc(Nc3ccc(Nc4ccc5ccccc5c4)cc3)ccc2c1`, the growth inhibition in assay [1] is 0.25%; in assay [2], 4.4%; in assay [3] it was 12.3%; in assay [4], 14.7%; in assay [5] it was 27.2%; in assay [6], 2.6%.
